Inconclusive results are not listed. Calls of active or inactive are those of the source. The call rests on the fitted dose curve; in most records, active means well fitted cell-killing curve with a large enough effect; inconclusive means small, poorly fitted or top-dose-only effect, or effect the other way; inactive means flat fitted curve, though single readings scatter.
Assays:
Assay in all cases: Primary qHTS to identify gynecologic anti-cancer compounds using libraries of approved drugs and bioactive compounds (AID 1345084); further: nearly all actives have a fitted effect of over 55% in size
Details in all cases: Gynecologic cancer cell panel viability, ATPlite luminescence, 48 h; series mostly up to 57.5 µM
PA-1 = test system: PA-1
Outline: (§1)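 48 h compound exposure at 37 C, 5% CO2; five-point qHTS. ATPlite luminescence readout of cell ATP.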

Tov-21-G = test system: Tov-21-G
Outline: as §1

Tov112D = test system: Tov112D
Outline: as §1

Measured: Potency

C[C@]1(C2CCCC2)Cc2cc(OCC(=O)O)c(Cl)c(Cl)c2C1=O
inactive: all assays above

Cc1occc1C(=O)n1ccnc1
inactive: all assays above

C=C[C@@](C)(CCC=C(C)C)O[C@@H]1O[C@H](CO[C@@H]2OC[C@H](O)[C@H](O)[C@H]2O)[C@@H](O)[C@H](O)[C@H]1O
inactive: all assays above

Cc1ccccc1NC(=O)Nc1ccc(CN2C(=O)N([C@@H](CC(C)C)C(=O)N[C@@H](CC(=O)O)c3ccccc3)C(=O)C2(C)C)cc1
inactive: all assays above

O=C(C[C@@H]1C(C(=O)O)=CO[C@@H](O[C@@H]2O[C@H](CO)[C@@H](O)[C@H](O)[C@H]2O)/C1=C\CO)OCCc1ccc(O)c(O)c1
inactive: all assays above

COc1c(-c2ccc(O)cc2)cc(OC)c2c1oc1cc(O)c(OC3OC(CO)C(O)C3O)cc12 (stereo not given)
inactive: all assays above

C/C(=C\CCC(C)(C)O)CCO[C@@H]1O[C@H](CO[C@@H]2O[C@@H](C)[C@H](O)[C@@H](O)[C@H]2O)[C@@H](O)[C@H](O)[C@H]1O
inactive: all assays above

Cc1ccc2[nH]c(=O)c(C3=NN(C(=O)CCC(=O)O)C(c4ccc(Br)cc4)C3)c(-c3ccccc3)c2c1 (stereo not given)
inactive: all assays above

C#CCCCn1cc(-c2cccc3c2N[C@@H](C)CC(=O)N3)cn1
inactive: all assays above

C=C1C(O)CCC2(C)CC3(OC)OC(=O)C(C)=C3CC12 (stereo not given)
inactive: all assays above
